KinaseGlo FLuc – blocks Kinase-Glo luciferase, a counter-screen artifact. Q27757. AID 1379. Potency, µM (titrated, usually from 38.3 µM), for inactives: at the highest dose activity change, negative = inhibition, hits mostly inhibitors. Kinase-Glo luciferase, ATP luminescence, 8 min. 200,000 compounds, 0.28% hits; note: % is set by controls: 0 for no effect and ±100 for the full control effect; nearly all actives have a fitted effect of over 60% in size
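Recombinant Kinase-Glo luciferase, 10 uM ATP (linear range), luciferin; imidazole pH 7.2 / KCl / MgCl2 / Tween / BSA buffer; 8 min RT; luminescence.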
FLuc modulator – counter-screen for miR-21 project: firefly luciferase inhibitors or activators. P08659. purified FLuc, Km substrates, luminescence inhibition. Potency, µM (top dose mostly 57.5 µM), inactives show at the highest dose activity change, negative = inhibition, usual class: inhibitors. 360,000 compounds, 6.9% hits;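 note: plate controls were vehicle for no effect and reference inhibitor for full effect; nearly all actives have a fitted effect of over 55% in size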
Target sequence (P08659 whole entry, looked up): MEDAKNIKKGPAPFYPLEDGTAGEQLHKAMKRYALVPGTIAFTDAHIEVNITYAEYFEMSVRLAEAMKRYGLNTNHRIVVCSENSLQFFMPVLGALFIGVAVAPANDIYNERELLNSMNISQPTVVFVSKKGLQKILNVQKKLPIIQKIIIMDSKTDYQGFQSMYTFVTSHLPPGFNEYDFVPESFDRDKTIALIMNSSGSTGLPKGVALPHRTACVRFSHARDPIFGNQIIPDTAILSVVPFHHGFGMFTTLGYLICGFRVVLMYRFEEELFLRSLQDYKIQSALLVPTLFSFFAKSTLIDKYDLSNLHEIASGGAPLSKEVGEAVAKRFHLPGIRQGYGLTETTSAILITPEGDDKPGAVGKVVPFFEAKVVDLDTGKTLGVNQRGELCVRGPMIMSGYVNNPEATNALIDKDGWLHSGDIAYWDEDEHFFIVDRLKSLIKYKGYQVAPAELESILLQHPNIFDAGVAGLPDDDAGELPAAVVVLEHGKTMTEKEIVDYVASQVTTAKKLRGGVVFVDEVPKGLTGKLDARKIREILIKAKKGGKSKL
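Biochemical qHTS of compounds, final roughly 60 µM downward over six points, against 10 nM purified firefly luciferase using Km concentrations of substrates (10 uM D-luciferin, 10 uM ATP) in Tris acetate pH 7.5 buffer; luminescence output.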
ELG1 genotoxic – genotoxicity induction in ELG1-luciferase HEK293T cells; HEK293T ELG1-luciferase reporter, luminescence, 16 h; Potency, µM (top dose mostly 46 µM), for the others: top-dose activity change, positive = activation, usual class: activators; 330,000 compounds, 1.3% hits; AID 504466; note: % of control where 0% means no effect; nearly all actives have a fitted effect of over 60% in size
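After overnight (16 hr) compound treatment at 37 °C, ELG1-luciferase HEK293T cells were lysed with ONE-Glo; luminescence quantified 30 min later at room temperature.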
NPC1 promoter act – activates the NPC1 promoter | Huh7 NPC1 promoter luciferase reporter, 24 h | Potency, µM (titrated, usually from 9.22 µM), for the others: at the highest dose activation, usual class: activators | 320,000 compounds, 2.4% hits; note: % of control where 0% means no effect; nearly all actives have a fitted effect of over 60% in size
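Luminescence from an NPC1 promoter-driven luciferase reporter in stably transfected Huh7 cells was measured after 24 h compound treatment at 37 °C, followed by 10 min ambient incubation with luciferase detection reagent.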
Rab9 prom act – activators of Rab9 promoter | 320,000 compounds, 2.8% hits | Potency, µM (series often up to 9.22 µM), for the others: at the top dose activation, negative = inhibition, usual class: activators | Huh7 Rab9 promoter-luciferase reporter, luminescence, 24 h; note: % of control where 0% means no effect; nearly all actives have a fitted effect of over 60% in size
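Stable Rab9-luc Huh7, 1500 cells/well, 2 h settle; cmpd in DMSO, 24 h, 37 °C/5% CO2; luciferase reagent 10 min RT; luminescence.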
SMN2 splice enh – SMN2 splice variant enhancement; HEK293 SMN2-luciferase splicing reporter, luminescence, 30-36 h; AID 1458; 210,000 compounds, 2.8% hits; Potency, µM (top dose mostly 46.1 µM), without a hit: top-dose activity change, positive = activation, usual class: activators; note: % of control where 0% means no effect; nearly all actives have a fitted effect of over 55% in size
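qHTS luciferase splicing reporter: luminescence rises when SMN2 exon 7 is included in transfected HEK293 cells. Compound exposure lasted 30-36 h at 37C, with 4.5 mM final sodium butyrate as control, followed by a ONE-Glo read.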
* = called active by the depositor; ? = inconclusive; nt = not tested or not shown; [ ] = dose if it differs, or a comment. Only some compounds are listed: those with a hit (about 7.3% of all), similar ones and a draw of the others. Calls come from the whole dose curve; as a rule, active = well fitted curve in the direction sought with a large enough effect; inconclusive = small, poorly fitted or top-dose-only effect, or another doubt; inactive = no such curve, though single readings can be large; an effect the other way counts as inactive or inconclusive. Potency is the fitted concentration of half-maximal effect.

SMILES	KinaseGlo FLuc	FLuc modulator	ELG1 genotoxic	NPC1 promoter act	Rab9 prom act	SMN2 splice enh
O=C(OCC(=O)N1CCc2ccccc2C1)c1cccnc1Cl	4.1%	15.1µM*	?	26.8%	?	2.7%
CCOC(=O)c1[nH]c2ccc(C)cc2c1NC(=O)CN1CCCCC1	-0.3%	0.7%	-7.6%	1.4%	1.2%	4.9%
C=CCn1c(-c2ccccc2)nc2nc3ccccc3nc21	5.9%	16.9µM*	-5.5%	11.8%	4.2%	4.2%
COc1ccc(OC)c(NC(=O)c2cc3ccccc3o2)c1	-0.1%	-15.2%	?	14.8%	0.0%	nt
CC(C)CCn1c(/C=C/c2ccccc2)nc2ccccc21	nt	4.26µM*	nt	nt	nt	?
Cc1cc(N/N=C/c2ccccc2O)nc(-c2ccccc2O)n1	-2.1%	8.49µM*	-1.4%	-0.6%	-2.9%	-16.7%
Cc1ccc(NC(=O)c2ccc([N+](=O)[O-])cc2)cc1S(=O)(=O)N(C)C	1.6%	?	-0.4%	?	?	0.9%
O=c1/c(=C\c2ccc3c(c2)OCO3)sc2n1CCCN=2	-27.3%	4.26µM*	3.26µM*	0.891µM*	3.55µM*	?
Cc1ccc(-c2noc(C3CCCN(C(=O)c4ccccc4Br)C3)n2)cc1 (stereo not given)	nt	?	10.4%	14.5%	0.8%	nt
CSc1ccc(/C=N/n2c(C)cc(C)cc2=O)cc1	-9.3%	15.1µM*	10.3µM*	?	2.82µM*	?
O=C(Nc1ccncc1)c1cccc(F)c1	4.4%	2.2%	-8.7%	0.4%	-1.4%	3.6%
O=C(Nc1cc(C(F)(F)F)ccc1N1CCOCC1)c1cn2ccccc2n1	-1.0%	7.9%	-1.8%	0.2%	6.1%	9.8%
CC(=O)N1CCC(=NNc2nc3ccccc3s2)CC1	-3.3%	16.9µM*	10.8%	25.6%	3.98µM*	9.9%
Cc1ccc(C)c(NC(=O)c2cc3ccccn3n2)c1	-5.6%	10.7µM*	9.2µM*	3.55µM*	2.24µM*	12.6µM*
C(=N\n1cnnc1)/c1ccc2c(c1)OCCO2	2.2%	-16.9%	3.9%	0.7%	-1.8%	12.7%
O=C(Nc1cccc(-c2ccc(N3CCOCC3)nn2)c1)c1ccc([N+](=O)[O-])cc1	nt	2.39µM*	?	3.55µM*	2.51µM*	nt
CC(/C=N/NC(=O)c1nn(C)c(C)c1Br)=C\c1ccccc1	10.4%	1.9µM*	?	?	3.55µM*	nt
Nc1nccnc1C(=O)N/N=C/c1ccco1	nt	13.5µM*	14.0%	27.0%	?	nt
Cc1ccc(NC(=O)CCc2ccccc2)cc1S(=O)(=O)N1CCOCC1	nt	nt	-1.5%	nt	nt	nt
NC(=O)CSc1nc(C2CC2)nc2sc3c(c12)CCCC3	-22.2%	1.51µM*	9.2µM*	2.82µM*	2.51µM*	nt
CSc1ccc(-c2nc(CSCC(=O)NCCCN3CCCC3=O)c(C)o2)cc1	nt	?	-0.3%	-7.3%	0.9%	nt
Cc1cnc(C(=O)OCC(=O)N2CCc3ccccc3C2)cn1	-1.5%	0.1%	0.4%	0.6%	0.2%	-9.3%
CCCn1nnc2ccccc2c1=O	-0.9%	-5.8%	-1.4%	-0.5%	-3.6%	-0.5%
CCOC(=O)C(=O)Nc1ccc(F)cc1	-7.1%	-11.4%	-3.7%	7.3%	-1.5%	3.8%
CCCC(=O)NC(=S)Nc1sc2c(c1C(N)=O)CCC2	2.0%	4.26µM*	9.9%	12.0%	20.0%	?
SMILES	KinaseGlo FLuc	FLuc modulator	ELG1 genotoxic	NPC1 promoter act	Rab9 prom act	SMN2 splice enh
CCCCOc1ccc(-c2nc(=S)[nH][nH]2)cc1	14.6%	?	29.5%	25.5%	?	10µM*
CCOc1ccc(CCNC(=O)CCSCc2cccc(Cl)c2)cc1OCC	nt	-15.2%	nt	nt	nt	nt
O=C(N/N=C1/CCS(=O)(=O)c2ccc(F)cc21)c1cccnc1	1.8%	3.5%	1.7%	-0.9%	-1.3%	-10.6%
CC(C)c1ccc(OCc2nc(-c3ccccn3)no2)c(Br)c1	-5.1%	0.953µM*	?	0.398µM*	0.447µM*	6.31µM*
C=CCN(C(=O)C1=NN(C2CCS(=O)(=O)C2)C(=O)CC1)c1nc(-c2ccc([N+](=O)[O-])cc2)cs1 (stereo not given)	-1.8%	-17.6%	12.5%	3.98µM*	2.82µM*	11.2µM*
COc1ccc(-c2nc(SCC(=O)Nc3cc(C)on3)n[nH]2)cc1	-4.5%	21.3µM*	10.9%	-0.4%	0.5%	-10.8%
CCN(c1cccc(C)c1)S(=O)(=O)c1nnc(NC(=O)c2cccs2)s1	nt	-13.8%	nt	nt	nt	nt
CCSc1ncccc1-c1nc2ccccc2[nH]1	-6.4%	?	?	?	29.5%	?
Cc1cc(=O)[nH]c(N/N=C/c2ccc(-c3ccc(F)cc3)o2)n1	nt	6.01µM*	9.5%	25.9%	?	nt
O=C(NCc1ccccc1)c1cc2ccc(O)cc2oc1=O	nt	12µM*	?	?	3.16µM*	nt
Cc1cc(N/N=C/c2cccc(Br)c2)nc2ccccc12	-2.6%	4.78µM*	?	3.16µM*	?	12.6µM*
CCc1ccc(-n2c(=O)c3sc4ccccc4c3n(CC(=O)N(CC)Cc3ccccc3)c2=O)cc1	nt	3.8%	nt	nt	nt	0.1%
C=CCc1c(C)nc(-c2ccccc2)nc1Nc1ccc(O)cc1	-0.2%	-2.8%	-4.0%	0.8%	-6.0%	-30.1%
COc1ccc(C2OC3=C(Nc4cc(C)c(C)cc4N3)C2=O)cc1 (stereo not given)	nt	?	?	3.55µM*	2.82µM*	nt
COc1ccc(/C=C(\C#N)C(=O)NCc2cccs2)cc1OC	0.6%	-13.4%	-0.5%	-3.2%	-0.2%	2.5%
COc1ccc(C(=O)Nc2cc(C)on2)c(OC)c1	nt	10.7µM*	?	3.16µM*	3.16µM*	nt
O=C(Nc1ccc2oc(-c3ccncc3)nc2c1)c1ccccc1	-2.7%	-0.3%	2.1%	-3.9%	-1.6%	-16.3%
Cc1ccc2nc(NC(=O)CS(=O)(=O)Cc3ccccc3)sc2c1	nt	1.3%	10.6%	2.1%	3.7%	nt
COc1ccc(C(=O)Nc2nnc(S(=O)(=O)N3CCN(c4ccc(C)cc4)CC3)s2)cc1	nt	-1.8%	nt	nt	nt	nt
O=C(Nc1ccccc1N1CCOCC1)c1ccc2ccccc2n1	-12.2%	7.57µM*	1.0%	26.0%	27.8%	6.8%
O=C(Nc1ccc2c(c1)OCO2)c1noc2c1CCCCC2	-13.7%	2.13µM*	?	0.562µM*	0.447µM*	5.62µM*
COc1ccccc1NC(=O)Nc1nc2ccc(S(N)(=O)=O)cc2s1	nt	?	?	?	3.98µM*	nt
COc1ccc(S(=O)(=O)N2CCN(C3Cc4ccccc4C3)CC2)cc1	-4.5%	11.2%	-1.2%	-1.4%	-2.1%	18.2%[1.84 µM]
CC(C)C[C@@H](CN1C(=O)C(=O)NC[C@@H]1CC(C)C)NC(=O)Cc1ccccc1	nt	nt	0.7%	nt	nt	nt

Source: PubChem BioAssay (National Center for Advancing Translational Sciences (NCATS))
